JMJD2A Tudor inh: blocks the human JMJD2A Tudor domain; O75164; 390,000 compounds, 4.4% hits; Potency, µM (titrated, usually from 114 µM), for the others: at the highest dose activity change, negative = inhibition, actives largely listed as inhibitors; AlphaScreen JMJD2A-Tudor / H3K4me3 peptide binding; also: potency is read from the fitted curve at half-maximal effect; % is scaled to controls: 0 for no effect and ±100 for the full control effect; nearly all actives have a fitted effect of over 50% in size
Six1-Eya2 blk: Six1/Eya2 interaction inhibition; AlphaScreen GST-Six1/His-Eya2 binding, biochemical; stronger effect = lower value; activity change, % (concentration not given with the values); 360,000 compounds, 0.56% hits; AID 651725; in the data active = activity change below about -65%; inconclusive = mostly about -30% to -63%; also: % is scaled to controls: 0 for no effect and ±100 for the full control effect
Target sequence (O00167 whole entry, looked up): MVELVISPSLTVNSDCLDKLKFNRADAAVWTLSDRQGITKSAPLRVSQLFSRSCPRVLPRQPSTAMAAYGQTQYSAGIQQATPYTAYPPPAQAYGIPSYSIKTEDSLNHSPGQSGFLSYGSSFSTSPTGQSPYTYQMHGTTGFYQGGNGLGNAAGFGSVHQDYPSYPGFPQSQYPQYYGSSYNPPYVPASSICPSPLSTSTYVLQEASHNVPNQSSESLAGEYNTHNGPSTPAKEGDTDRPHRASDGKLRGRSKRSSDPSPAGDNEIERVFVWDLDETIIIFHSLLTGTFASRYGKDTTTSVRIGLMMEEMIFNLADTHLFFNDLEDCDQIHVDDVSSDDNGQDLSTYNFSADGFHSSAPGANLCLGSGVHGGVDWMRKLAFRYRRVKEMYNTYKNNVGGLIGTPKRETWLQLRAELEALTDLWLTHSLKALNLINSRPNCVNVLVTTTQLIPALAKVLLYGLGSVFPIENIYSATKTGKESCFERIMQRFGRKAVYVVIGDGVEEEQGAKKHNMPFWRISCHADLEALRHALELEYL
Target sequence (Q15475 whole entry, looked up): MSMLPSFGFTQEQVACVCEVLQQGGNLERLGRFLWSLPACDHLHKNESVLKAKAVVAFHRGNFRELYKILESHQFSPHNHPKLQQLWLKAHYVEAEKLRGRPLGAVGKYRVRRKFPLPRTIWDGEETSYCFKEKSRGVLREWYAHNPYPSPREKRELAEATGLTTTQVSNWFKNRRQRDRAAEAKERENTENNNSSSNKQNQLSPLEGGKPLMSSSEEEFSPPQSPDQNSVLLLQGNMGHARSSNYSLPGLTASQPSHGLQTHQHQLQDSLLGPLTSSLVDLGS
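AlphaScreen with GST-Six1 and His-Eya2 (5X mix: 250 nM and 500 nM), glutathione donor and nickel acceptor beads; buffer 50 mM Tris pH 8.0, 300 mM NaCl, 1 mM TCEP; 1 h at 37 C in the dark.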
G9a block: inhibitors of human histone lysine methyltransferase G9a; G9a H3K9 monomethylation, AlphaScreen, 2 h; 350,000 compounds, 8.8% hits; Q96KQ7; Potency, µM (titrated, usually from 102 µM), for inactives: at the highest dose activity, negative = inhibition, actives largely listed as inhibitors; AID 504332; also: potency is read from the fitted curve at half-maximal effect; % is scaled to controls: 0 for no effect and ±100 for the full control effect; nearly all actives have a fitted effect of over 75% in size
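Quantitative HTS format: methyltransferase activity on a biotin-tagged H3K9 peptide is measured by AlphaScreen, using a rabbit anti-monomethyl-H3K9 antibody with streptavidin donor and anti-IgG acceptor beads. Final levels are 20 nM enzyme, 500 nM peptide, 20 uM SAM; 2 h RT.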
BAZ2B inh: BAZ2B (human) inhibition. Q9UIF8. 360,000 compounds, 4.4% hits. Potency, µM (doses to about 114 µM), without a hit: top-dose activity change, negative = inhibition, hits mostly inhibitors. AlphaScreen BAZ2B-H3K14Ac peptide displacement. AID 504333; also: potency is read from the fitted curve at half-maximal effect; % is scaled to controls: 0 for no effect and ±100 for the full control effect; nearly all actives have a fitted effect of over 60% in size
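Compounds, titrated to a top concentration of 110 uM, were incubated 30 min at room temperature with preformed BAZ2B/acetyl-K14 H3 peptide complex (50 nM each). Proximity signal was measured by AlphaScreen after 20 min with beads.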
HP1b binding inh: blocks HP1-beta chromodomain binding to methylated histone tails; AlphaScreen HP1-beta / biotin-H3K9me3 peptide binding; Potency, µM (titrated, usually from 114 µM), without a hit: at the highest dose activity change, negative = inhibition, actives largely listed as inhibitors; 390,000 compounds, 0.56% hits; AID 540317; also: potency is read from the fitted curve at half-maximal effect; nearly all actives have a fitted effect of over 70% in size
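HP1-beta protein (50 nM final) preincubated 30 min at room temperature with biotinylated H3(1-18)K9me3 peptide (50 nM) in PBS pH 7.4, 0.01% Tween-20, then compound added for 30 min. AlphaScreen streptavidin donor/nickel chelate acceptor beads (10 ug/mL final), 30 min dark, luminescence read.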
CtBP-E1A blk: blocks the CtBP interaction with E1A; AlphaScreen GST-E1A/His-CtBP binding, 1536-well; stronger effect = lower value; activity change, % (no concentration beside the values); 340,000 compounds, 0.49% hits; in the data active = activity change below about -65%; inconclusive = mostly about -30% to -63%; also: % is scaled to controls: 0 for no effect and ±100 for the full control effect
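Steps: dispense buffer (Tris pH 8.0, NaCl 300 mM, TCEP 1 mM, BSA, Tween 20); add 5X protein mix (GST-E1A, His-CtBP, 125 nM each); pin 23 nL compound; 2 h at 37 °C, dark; add 5X beads (50 ug/mL); 1 h; read.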
An asterisk follows results filed as active; [ ] = dose if it differs, or a comment. Hits are enriched below; roughly 10% of the tested compounds scored in any of these assays. Unless noted, calls follow the shape of the dose curve; as a rule, active = well fitted inhibition curve with a large enough effect; inconclusive = small, poorly fitted or top-dose-only effect; inactive = no such curve, though single readings can be large or run the other way.

`CCC(C)NC(=O)c1ccc(CS(=O)(=O)Cc2ccc(Cl)cc2)o1` (centres undefined) gave JMJD2A Tudor inh -7.7%, Six1-Eya2 blk 26.7, G9a block -8.6%[12.7 µM], BAZ2B inh 10.0%, HP1b binding inh 47.6% and CtBP-E1A blk 44.5.
Screening Cc1ccc(N(C(=O)Cn2nnc3ccccc32)C(C(=O)NCc2ccco2)c2ccc(C)o2)cc1 (centres undefined) returned JMJD2A Tudor inh -12.3%, Six1-Eya2 blk 0.0, G9a block inconclusive, BAZ2B inh -36.6%, HP1b binding inh 5.1% and CtBP-E1A blk 4.1.
For CC1CC1C(=O)Nc1nc(-c2ccccn2)cs1 (centres undefined) the results were JMJD2A Tudor inh 56.2µM*, Six1-Eya2 blk -81.7*, G9a block 8.91µM*, BAZ2B inh inconclusive, HP1b binding inh inconclusive and CtBP-E1A blk -70.2*.
Screening NC(=O)C1CCN(c2nc(-c3ccccc3C(F)(F)F)cs2)CC1 returned JMJD2A Tudor inh 79.4µM*, G9a block -9.7%[12.7 µM], BAZ2B inh -36.6% and HP1b binding inh 10.7%.
Screening COc1ccc(CCNC(=O)C2(c3cccs3)CCOCC2)cc1 returned JMJD2A Tudor inh -3.9%, G9a block 7.0%[59 µM], BAZ2B inh 1.6% and HP1b binding inh 22.9%.
For Cc1ccc(C)c(NC(=O)CSc2nc(=O)n(Cc3ccccn3)c3c2CCC3)c1 the results were JMJD2A Tudor inh 2.3%, G9a block -1.3%[59 µM], BAZ2B inh 6.6% and HP1b binding inh 28.5%.
`CC(C)(C)c1ccc(O)c(O)c1` gave JMJD2A Tudor inh 12.6µM*, Six1-Eya2 blk 0.8, G9a block 9.1%[0.501 µM], BAZ2B inh -7.6%, HP1b binding inh inconclusive and CtBP-E1A blk 4.0.
Screening Cc1sc2ncnc(N3CCC(C(=O)Nc4ccc(Br)cc4Br)CC3)c2c1C returned JMJD2A Tudor inh -13.6%, Six1-Eya2 blk 2.7, G9a block 39.8µM*, BAZ2B inh 7.1%, HP1b binding inh 11.8% and CtBP-E1A blk 3.1.
Screening COc1ccc(NC2CCCN(C(=O)c3cccs3)C2)cc1 (centres undefined) returned JMJD2A Tudor inh -39.3%, Six1-Eya2 blk -4.6, G9a block 50.1µM*, BAZ2B inh inconclusive, HP1b binding inh 2.4% and CtBP-E1A blk 3.3.
O=C(NCC(c1ccco1)S(=O)(=O)c1cccs1)c1ccc(F)c(F)c1 (centres undefined) was read as JMJD2A Tudor inh -1.6%, G9a block 8.1%[59 µM], BAZ2B inh 0.5% and HP1b binding inh 26.3%.
Screening CCn1c(SCC(N)=O)nnc1-c1cc2c(C)nn(-c3ccccc3)c2s1 returned JMJD2A Tudor inh -15.3%, Six1-Eya2 blk -23.5, G9a block 44.7µM*, BAZ2B inh 9.1%, HP1b binding inh 34.1% and CtBP-E1A blk -29.5.
`COc1ccc(CN2CCC(C(=O)N3CCN(c4ccccc4F)CC3)CC2)cc1OC` gave JMJD2A Tudor inh 0.891µM*, Six1-Eya2 blk -3.0, G9a block inconclusive, BAZ2B inh 56.2µM*, HP1b binding inh inconclusive and CtBP-E1A blk 4.2.
Screening Cc1cc(C(=O)CN2CCN(CC(=O)Nc3cccc(F)c3)CC2)c(C)n1C1CC1 returned JMJD2A Tudor inh -26.3%, Six1-Eya2 blk -2.2, G9a block -8.7%[2.33 µM], BAZ2B inh inconclusive, HP1b binding inh -6.8% and CtBP-E1A blk 1.7.
Screening COc1cc(C(=O)NCCCCc2ccccc2)cc(OC)c1OC returned JMJD2A Tudor inh -4.8%, Six1-Eya2 blk 13.5, G9a block 23.0%, BAZ2B inh -2.4% and HP1b binding inh 18.7%.

Screens (PubChem)
